Growth inhibition, inhibition and outcome data for 20 compounds are collected here from PubChem BioAssay.

Values without a mark were called inactive. For some of these results: Results with a measured potency or affinity are listed apart. Active and inactive are the calls of the source. Unless noted, the rule behind the calls is not given here.

Test [1] in a line: antimalarial activity against Dd2 strain (AID 2302;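 active = growth inhibition above 50% at the single 2 µM test dose, taken to imply half-maximal potency below 2 µM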;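 note: 0% = DMSO untreated growth and 100% = chloroquine plus artemisinin killed control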). To be noted: P. falciparum Dd2 in RBCs, LDH growth readout, 72 h; at 2 µM; active compounds read high.
The nature of test [2]: human hepatoma cell viability loss – ATP luminescence, cytotoxicity control for P. falciparum antimalarial project, primary screen (AID 2303;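 active = inhibition above 50%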;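 note: 0% = DMSO wells and 100% = digitonin-killed cells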). To be noted: HepG2 viability, 24-48 h, at 10 µM, active compounds read high.
In test [3] the target is L-lactate dehydrogenase (Plasmodium falciparum (isolate CDC / Honduras)) (UniProt Q27743). Briefly: PfLDH activity inhibition – cell lysate, 3D7 strain, counter-screen for P. falciparum growth inhibition project (AID 2304).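 Note: 0% = vehicle and 100% = reference inhibitor.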 To be noted: P. falciparum 3D7 crude extract, LDH APAD/NBT absorbance; at 2 µM; active compounds read high. For orientation: A counterscreen serves to expose hits that act by an unwanted route or on another target.

A short description of test [4]: inhibition of 3D7 malaria parasite growth – strain 3D7 (AID 2306).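 Note: 0% = DMSO wells and 100% = chloroquine plus artemisinin control wells.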 To be noted: P. falciparum 3D7 erythrocytic growth, LDH absorbance, 72 h; at 2 µM; active compounds read high.
In test [5] the target is Calcium-dependent protein kinase 1 (Plasmodium falciparum (isolate 3D7)) (UniProt P62344). Kind of test: PfCDPK1 kinase inhibitors, biochemical, TCAMS library (AID 1159585; cut-off not given, nearly all actives have IC50 up to about 0.98 µM;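 note: inhibitors leave more ATP so luminescence rises with inhibition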). To be noted: recombinant PfCDPK1, Kinase-Glo ATP depletion luminescence.
For test [6], the target named is Plasmodium falciparum protein kinase 6 (PK6, PF3D7_1337100) (UniProt Q8IDW1). Briefly: PfPK6 kinase inhibitors, biochemical, TCAMS library (AID 1159586). To be noted: recombinant PfPK6, Kinase-Glo ATP depletion luminescence.
Test [7] concerns the target Protein kinase 7 (PK7), Plasmodium falciparum 3D7 (PF3D7_0213400) (UniProt Q7YTF7). Kind of test: inhibition of Plasmodium PK7 catalytic activity – biochemical, TCAMS antimalarial set, Kinase-Glo luminescence (AID 1159587). To be noted: recombinant PfPK7, Kinase-Glo ATP depletion luminescence. In general terms: Kinase-Glo measures the ATP left after a reaction by luminescence.

For test [8], the target named is Calcium-dependent protein kinase 4 (Plasmodium falciparum (isolate 3D7)) (UniProt Q8IBS5). Briefly: PfCDPK4 kinase inhibitors, biochemical, TCAMS library (AID 1159588; cut-off not given, nearly all actives have IC50 up to about 0.91 µM). To be noted: recombinant PfCDPK4, Kinase-Glo ATP depletion luminescence.

As usually defined, the inhibition is the relative decrease from the control value, in per cent.

Sequence of Plasmodium falciparum protein kinase 6 (PK6, PF3D7_1337100) (Q8IDW1 1-305): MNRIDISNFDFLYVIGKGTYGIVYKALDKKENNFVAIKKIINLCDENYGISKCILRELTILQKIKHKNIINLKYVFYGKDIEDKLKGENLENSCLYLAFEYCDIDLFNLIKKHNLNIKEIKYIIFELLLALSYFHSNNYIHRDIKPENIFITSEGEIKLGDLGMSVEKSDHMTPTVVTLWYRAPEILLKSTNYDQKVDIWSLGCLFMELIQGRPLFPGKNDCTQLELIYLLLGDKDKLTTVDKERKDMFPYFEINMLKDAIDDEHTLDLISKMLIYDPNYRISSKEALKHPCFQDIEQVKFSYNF
Sequence of Calcium-dependent protein kinase 4 (Plasmodium falciparum (isolate 3D7)) (Q8IBS5 whole entry, looked up): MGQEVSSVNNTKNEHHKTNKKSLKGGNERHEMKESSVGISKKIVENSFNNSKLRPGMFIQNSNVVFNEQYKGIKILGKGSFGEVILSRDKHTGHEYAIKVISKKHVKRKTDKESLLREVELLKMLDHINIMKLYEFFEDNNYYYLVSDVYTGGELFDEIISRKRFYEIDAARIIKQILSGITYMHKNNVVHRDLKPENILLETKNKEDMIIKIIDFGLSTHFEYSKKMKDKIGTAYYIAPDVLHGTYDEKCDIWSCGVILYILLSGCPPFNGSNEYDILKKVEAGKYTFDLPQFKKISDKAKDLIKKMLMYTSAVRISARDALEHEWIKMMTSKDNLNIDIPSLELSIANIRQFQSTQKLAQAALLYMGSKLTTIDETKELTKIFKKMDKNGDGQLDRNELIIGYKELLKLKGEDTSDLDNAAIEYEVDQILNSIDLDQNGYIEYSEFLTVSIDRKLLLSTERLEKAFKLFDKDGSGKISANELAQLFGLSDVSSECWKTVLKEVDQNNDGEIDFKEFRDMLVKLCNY
Sequence of Calcium-dependent protein kinase 1 (Plasmodium falciparum (isolate 3D7)) (P62344 whole entry, looked up): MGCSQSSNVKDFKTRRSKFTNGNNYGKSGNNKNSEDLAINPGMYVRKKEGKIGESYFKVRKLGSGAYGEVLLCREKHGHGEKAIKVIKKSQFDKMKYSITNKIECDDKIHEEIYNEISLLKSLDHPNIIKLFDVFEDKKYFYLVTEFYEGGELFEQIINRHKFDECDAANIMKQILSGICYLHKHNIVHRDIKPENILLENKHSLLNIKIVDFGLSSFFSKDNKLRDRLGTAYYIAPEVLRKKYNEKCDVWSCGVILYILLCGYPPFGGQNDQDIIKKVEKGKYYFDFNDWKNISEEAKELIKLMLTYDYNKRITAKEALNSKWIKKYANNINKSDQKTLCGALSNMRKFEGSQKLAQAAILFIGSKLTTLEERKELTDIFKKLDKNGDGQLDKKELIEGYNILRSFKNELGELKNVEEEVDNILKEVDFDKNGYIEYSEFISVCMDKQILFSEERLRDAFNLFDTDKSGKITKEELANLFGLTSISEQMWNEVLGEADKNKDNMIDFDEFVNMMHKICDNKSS
Sequence of Protein kinase 7 (PK7), Plasmodium falciparum 3D7 (PF3D7_0213400) (Q7YTF7 1-343): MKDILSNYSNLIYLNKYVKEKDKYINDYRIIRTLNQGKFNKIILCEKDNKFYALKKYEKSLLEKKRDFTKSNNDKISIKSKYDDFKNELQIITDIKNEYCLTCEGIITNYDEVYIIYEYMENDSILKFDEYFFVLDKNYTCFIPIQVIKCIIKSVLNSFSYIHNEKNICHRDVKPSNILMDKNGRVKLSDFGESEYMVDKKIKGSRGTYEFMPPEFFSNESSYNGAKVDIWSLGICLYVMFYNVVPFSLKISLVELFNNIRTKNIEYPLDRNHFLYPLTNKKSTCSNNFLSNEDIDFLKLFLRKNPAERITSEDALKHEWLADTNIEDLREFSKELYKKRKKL
Sequence of L-lactate dehydrogenase (Plasmodium falciparum (isolate CDC / Honduras)) (Q27743 whole entry, looked up): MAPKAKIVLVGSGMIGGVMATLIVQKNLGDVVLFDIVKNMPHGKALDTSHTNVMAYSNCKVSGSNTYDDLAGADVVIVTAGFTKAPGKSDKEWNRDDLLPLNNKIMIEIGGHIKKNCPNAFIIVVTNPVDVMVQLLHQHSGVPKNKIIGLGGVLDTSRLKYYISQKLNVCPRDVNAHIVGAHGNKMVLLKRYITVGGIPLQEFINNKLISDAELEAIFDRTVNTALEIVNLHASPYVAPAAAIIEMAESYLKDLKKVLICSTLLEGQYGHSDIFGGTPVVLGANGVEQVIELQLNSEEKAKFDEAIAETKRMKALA

`NC(=O)c1ccc(NCC(=O)Nc2cccc(-c3cccc(-c4nc5ccccc5[nH]4)c3)c2)cc1`: the growth inhibition in test [1] was 30%; in test [4], 99% (active). Also, the inhibition in test [2] was 9%; in test [3], -3%. In addition, the result in test [5], in test [6], in test [7] and in test [8] was inactive.

For `O=C(Nc1cccc(C(F)(F)F)c1)c1ccc(S(=O)(=O)NCC2CCCN2CC2CCCCC2)cc1` (stereo not given), the growth inhibition in test [1] was 3%; in test [4], 98% (active). The inhibition in test [2] was 14%; in test [3] it was -5%. Moreover, the result in test [5], in test [6], in test [7] and in test [8] was inactive.

For the compound `O=C(c1cncc(-c2ccccc2)c1)N(Cc1cncn1Cc1ccccc1F)CC1CC1`, the growth inhibition is 0% in test [1] and 100% (active) in test [4]. The inhibition in test [2] was -5%; in test [3], -4%. Moreover, the result in test [5], in test [6], in test [7] and in test [8] was inactive.

As for `O=C(/C=C/c1ccc(Cl)c(Cl)c1)NCCCCN1CCCN(C(=O)Nc2ccc(Cl)c(Cl)c2)CC1`, the growth inhibition in test [1] is 1%; in test [4], 96% (active). For the same compound, the results for the inhibition in test [2] and in test [3] were 22% and 3%, respectively. The outcome in test [5], in test [6], in test [7] and in test [8] was inactive.

Turning to `CC(=O)c1ccc2cc(C(=O)NC3CCC(CCN4CCc5ccc(-c6noc(C)n6)cc5CC4)CC3)[nH]c2c1` (stereo not given), the growth inhibition is 45% in test [1] and 81% (active) in test [4]. For the same compound, the inhibition in test [2] was 28%; in test [3], 0%. Further, the result in test [5], in test [6], in test [7] and in test [8] was inactive.

Take `CC1CN(c2ccc(C(=O)NCC3CC3)cc2NC(=O)OCc2ccccc2)CC(C)O1` (stereo not given): the growth inhibition in test [1] is 76% (active); in test [4], 91% (active). Besides, the inhibition in test [2] was -5%; in test [3] it was -2%. Besides, the outcome in test [5], in test [6], in test [7] and in test [8] was inactive.

For the compound `Cn1ncc2ccc(Nc3nccc(-c4ccc5c(c4)c(N)nn5C)n3)cc21`, the results for the growth inhibition in test [1] and in test [4] were 96% (active) and 99% (active), respectively. The inhibition in test [2] was 48%; in test [3] it was -2%. In addition, the result in test [5], in test [6], in test [7] and in test [8] was inactive.

`CCNc1cc(C(=O)N[C@@H](Cc2ccccc2)[C@H](O)CNCc2cc(C#N)ccc2OC)cc(N2CCCC2=O)c1`: the values for the growth inhibition in test [1] and in test [4] were 51% (active) and 85% (active), respectively. In addition, the inhibition in test [2] was -1%; in test [3], -3%. Also, the result in test [5], in test [6], in test [7] and in test [8] was inactive.

On to `Cc1[nH]c(C)c(-c2ccc(OCc3ccc(OC(F)(F)F)cc3)nc2)c(=O)c1Br`, for which the values for the growth inhibition in test [1] and in test [4] were 97% (active) and 98% (active), respectively. The inhibition is 10% in test [2] and 7% in test [3]. For the same compound, the outcome in test [5], in test [6], in test [7] and in test [8] was inactive.

Regarding `COc1ccc(Cl)cc1NC(=O)C(C)N1CCN(S(=O)(=O)c2ccccc2F)CC1` (stereo not given), the growth inhibition in test [1] was 66% (active); in test [4], 93% (active). Moreover, the inhibition in test [2] is 5%; in test [3], 4%. The outcome in test [5], in test [6], in test [7] and in test [8] was inactive.

For `CCOC(=O)c1[nH]c(-c2cc(Cl)nc(Cl)c2)nc1NC(=S)NCc1ccc(NS(C)(=O)=O)cc1`, the growth inhibition in test [1] is 98% (active); in test [4], 100% (active). In addition, the inhibition in test [2] and in test [3] was -1% each time. The outcome in test [5], in test [6], in test [7] and in test [8] was inactive.

As for `CCCCCN1CCC(NC(=O)c2ccc(C(=O)Nc3ccc(C(C)C)cc3)cc2)C1` (stereo not given), the growth inhibition is 17% in test [1] and 95% (active) in test [4]. Also, the figures for the inhibition in test [2] and in test [3] were 38% and 2%, respectively. The result in test [5], in test [6], in test [7] and in test [8] was inactive.

`Cc1cccc(C(=O)Nc2ccnc(N3CCC(N(C)Cc4cccc(O)c4)CC3)c2)c1`: the values for the growth inhibition in test [1] and in test [4] were 41% and 95% (active), respectively. Also, the inhibition in test [2] is 7%; in test [3], -1%. Besides, the result in test [5], in test [6], in test [7] and in test [8] was inactive.

On to `CC(C)[C@H](NC(=O)c1ccc(O)c(-c2cccc(C(F)(F)F)c2)c1)C(=O)NC1CCCc2ccccc21` (stereo not given in full), for which the growth inhibition was 25% in test [1] and 82% (active) in test [4]. Moreover, the inhibition is 2% in test [2] and 7% in test [3]. Besides, the result in test [5], in test [6], in test [7] and in test [8] was inactive.

As for `CCOc1ccccc1[C@H]1[C@H](C(=O)C(C)(C)C)N2c3ccc(Br)cc3C=CC2C12C(=O)c1ccccc1C2=O` (stereo not given in full), the growth inhibition in test [1] was 94% (active); in test [4], 95% (active). Also, the inhibition in test [2] was 17%; in test [3], 1%. Moreover, the result in test [5], in test [6], in test [7] and in test [8] was inactive.

Consider `COc1ccc(Cn2c(Nc3cccc(C(F)(F)F)c3)nc3cc(C(=O)NCCN4CCCC4)cnc32)cc1Cl`, for which the growth inhibition is 31% in test [1] and 97% (active) in test [4]. Further, the results for the inhibition in test [2] and in test [3] were 10% and 0%, respectively. The outcome in test [5], in test [6], in test [7] and in test [8] was inactive.

Take `CC(=O)Nc1ccc(C(=O)NC2CCN(c3ccnc4cc(Cl)ccc34)C2)cc1` (stereo not given): the results for the growth inhibition in test [1] and in test [4] were 100% (active) and 101% (active), respectively. Further, the inhibition in test [2] is 1%; in test [3], -1%. Also, the outcome in test [5], in test [6], in test [7] and in test [8] was inactive.

In the case of `O=C(O)c1ccc(OCOCOc2ccc(C(=O)O)c(O)c2)cc1O`, the growth inhibition is 0% in test [1] and 99% (active) in test [4]. Besides, the results for the inhibition in test [2] and in test [3] were -2% and 6%, respectively. Also, the result in test [5], in test [6], in test [7] and in test [8] was inactive.

As for `N#Cc1ccc2c(c1)CN(CCCCNC(=O)c1ccc(-c3ccccc3)cc1)CC2`, the growth inhibition is 10% in test [1] and 96% (active) in test [4]. Besides, the inhibition in test [2] is -9%; in test [3] it was -1%. Further, the outcome in test [5], in test [6], in test [7] and in test [8] was inactive.

Regarding `CCN(CC)c1ccccc1CNC(=O)c1cc(Cl)c(N)cc1OC`, the growth inhibition in test [1] was 94% (active); in test [4] it was 97% (active). The results for the inhibition in test [2] and in test [3] were 6% and -1%, respectively. For the same compound, the outcome in test [5], in test [6], in test [7] and in test [8] was inactive.
